Compound activity: PubChem, The Scripps Research Institute Molecular Screening Center
DAX1 inh-1 – blocks DAX1 repression of SF-1 activated StAR promoter | inhibition, % at 6.8 µM | hit rate 1.1% among 370,000 | HEK293T StAR-luciferase reporter, SF-1/DAX-1 repression relief;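 active = inhibition above the mean over all tested compounds plus 3 SD, cut at about 3.6% in these data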;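 also: higher inhibition means more luminescence from relief of DAX-1 repression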
hcDAF12 agonist – H. contortus DAF-12 activation, primary screen; HEK293 hcDAF-12 lit1-tk-luc reporter, luminescence; 0% DMSO, 100% Δ7-dafachronic acid; hit rate 1.4% among 370,000; activation, % at 6.8 µM;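 active = activation above the mean of all tested compounds plus 3 SD, cut at about 5.5% in these data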
hgDAF12 agonist – agonists of H. glycines DAF-12 nuclear receptor. HEK293 GAL4-hgDAF12 UAS-luciferase reporter, agonist luminescence; normalized to butyrate control. activation, % at 6.8 µM. hit rate 1.8% among 370,000. AID 687014;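 active = activation above a cutoff set at the mean of all screened compounds plus 3 SD, cut at about 10% in these data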
ssDAF-12 act – activates DAF-12 receptor from parasite S. stercoralis; hit rate 1% among 370,000; HEK293 ssDAF-12/GRIP1 lit1-tk-luc reporter, luminescence; % of 3 µM dafachronic acid response; activation, % at 6.8 µM; AID 652126;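 active = activation above the mean over all tested compounds plus 3 SD, cut at about 0.9% in these data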
DAX1 inh-2 – inhibits human nuclear receptor DAX1; P51843; AID 504766; inhibition, % at 6.75 µM; HEK293 Gal4-DAX1 luciferase reporter, luminescence; hit rate 0.99% among 340,000;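 active = inhibition above the mean over all tested compounds plus 3 SD, cut at about 4.2% in these data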;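 also: inhibition shows as a rise in luminescence from relieved DAX1 repression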
Wee1 stabilizer – blocks degradation of human Wee1 kinase. P30291. HeLa Luc-Wee1K328M stability, luciferase luminescence; 100% = proteasome inhibitor MG132 effect. reporter increase, % at 5 µM. hit rate 1.2% among 220,000. AID 1321;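 active = activation above the mean of all tested compounds plus 3 SD, set per screening run, cut at about 8.8% in these data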;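 also: cells exposed to compound for 20 h before luminescence read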
Target sequence (P30291 whole entry K328M): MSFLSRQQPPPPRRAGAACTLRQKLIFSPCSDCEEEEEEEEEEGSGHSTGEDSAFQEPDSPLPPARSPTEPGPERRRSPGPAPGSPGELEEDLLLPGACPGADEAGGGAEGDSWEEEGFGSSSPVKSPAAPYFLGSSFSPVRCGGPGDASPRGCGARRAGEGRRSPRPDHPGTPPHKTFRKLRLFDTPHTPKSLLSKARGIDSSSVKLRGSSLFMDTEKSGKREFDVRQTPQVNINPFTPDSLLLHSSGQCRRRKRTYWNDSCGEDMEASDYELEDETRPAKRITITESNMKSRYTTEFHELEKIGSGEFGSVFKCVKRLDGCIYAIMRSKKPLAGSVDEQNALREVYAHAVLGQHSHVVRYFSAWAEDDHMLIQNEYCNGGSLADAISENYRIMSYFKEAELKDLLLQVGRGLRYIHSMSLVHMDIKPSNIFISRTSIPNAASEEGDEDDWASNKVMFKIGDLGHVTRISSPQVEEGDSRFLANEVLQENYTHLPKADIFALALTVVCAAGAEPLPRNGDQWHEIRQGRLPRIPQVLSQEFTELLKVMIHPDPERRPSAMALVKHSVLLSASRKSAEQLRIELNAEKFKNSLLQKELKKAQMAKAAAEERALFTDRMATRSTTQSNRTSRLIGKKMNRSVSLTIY
Large screens that a line does not name were inactive. The list is not random: actives were taken first. Their share in the collection is about 4.6%.

O=C(COc1cccc(Cl)c1)N/N=C\c1cc2ccccc2nc1Cl	none
CCc1ccc(-c2cc(C)no2)cc1S(=O)(=O)N1CCN(C(=O)c2ccco2)CC1	none (no result: Wee1 stabilizer)
Cc1n[nH]c(C)c1S(=O)(=O)NCCc1ccccc1	none (no result: DAX1 inh-2, Wee1 stabilizer)
CCc1cccc(CC)c1NC(=O)COC(=O)c1cccc(S(=O)(=O)N2CCc3ccccc3C2)c1	none
CC(C)NC(=O)CSc1nc(-c2ccccc2)cs1	hgDAF12 agonist 11, DAX1 inh-2 4.7
CCOc1cc(NC(=S)NCCCN2CCOCC2)c(OCC)cc1NC(=O)c1cccs1	Wee1 stabilizer 9.5
CN(Cc1ccccc1)C(=C(Cl)Cl)/C(=C1/NCCN1C)[N+](=O)[O-]	DAX1 inh-2 5.4
CCOC(=O)C1=C(C)NC(=O)C(C(N)=O)C12CCCC2 (configuration not stated)	DAX1 inh-2 5.1
CC(=O)c1ccc(NC(=S)NCc2cccnc2)cc1	DAX1 inh-2 6.1
O=C(NC(=S)Nc1ccc(N2CCOCC2)cc1)c1cccs1	DAX1 inh-1 4.0, hgDAF12 agonist 12
Cc1ccc(C(=O)/C=C/Nc2ccc3c(c2)OCO3)cc1	ssDAF-12 act 1.6
Cn1c(CNc2ccc(F)cc2)nc2ccccc21	hcDAF12 agonist 6.5, hgDAF12 agonist 13, ssDAF-12 act 3.1 (no result: Wee1 stabilizer)
O=c1oc(-c2ccc(Br)cc2)nc2ccccc12	ssDAF-12 act 0.9 (no result: Wee1 stabilizer)
COc1ccccc1CNC(=O)CN(C)CC(=O)Nc1ccccc1Br	none (no result: Wee1 stabilizer)
CNC(=O)CCC(=O)Nc1ccc(C)cc1	DAX1 inh-2 4.7
CCCC(=O)Nc1nc2ccc(NC(=O)c3ccc(Br)o3)cc2s1	Wee1 stabilizer 9.5
COc1cccc(C(=O)C[n+]2ccccc2/C=N/O)c1	ssDAF-12 act 1.2
O=C1Nc2ccc(F)cc2C12Nc1ccccc1-c1nnc(SCc3ccccc3)nc1O2 (configuration not stated)	hcDAF12 agonist 5.6
COCC(=O)N(C)C[C@@H]1Oc2ncc(Br)cc2C(=O)N([C@@H](C)CO)C[C@H]1C	none (no result: Wee1 stabilizer)
Cn1c(=O)c2cc(S(=O)(=O)N3CCN(Cc4ccccc4)CC3)ccc2n(C)c1=O	none (no result: DAX1 inh-2, Wee1 stabilizer)
O=C(NC1CCCC1)C1C(c2ccc(C(F)(F)F)cc2)=Nc2ccccc2N1C(=O)c1ccccc1 (configuration not stated)	DAX1 inh-1 3.6, hcDAF12 agonist 5.7 (no result: DAX1 inh-2, Wee1 stabilizer)
CC(=O)Nc1ccc(/C=N/OCC(=O)Nc2ccc(C)cc2)cc1	hgDAF12 agonist 12
C=CCn1c(=O)c(C(=O)Nc2ccc(C)cc2)c(O)c2ccccc21	ssDAF-12 act 1.0 (no result: Wee1 stabilizer)
Clc1ccc(-c2nc(Cc3ccccc3Cl)no2)cc1	none
Cc1ccc(S(=O)(=O)n2ccc(-c3ccc(OCc4c(F)cccc4Cl)cc3)n2)cc1	Wee1 stabilizer 8.8
Cc1cccc(OCC(=O)Nc2nnc(-c3ccco3)s2)c1	none
CCCCN(C)C(=O)c1cc2cc3cc(OC)ccc3nc2o1	Wee1 stabilizer 10.2
Cc1cc(NC(=O)CSc2nc3c(C)ccc(C)c3cc2C#N)no1	DAX1 inh-2 5.7 (no result: Wee1 stabilizer)
COc1ccc(OC)c(S(=O)(=O)Nc2ccc3c(c2)OCCO3)c1	none (no result: Wee1 stabilizer)
O=S1(=O)CCOC(CO)CN1Cc1ccc(Cl)c(Cl)c1 (configuration not stated)	none (no result: Wee1 stabilizer)
O=C(NC1CCCCC1)N1CCC(n2c(=O)[nH]c3ccccc32)CC1	none (no result: Wee1 stabilizer)
O=C(Nc1cccnc1)Nc1ccc2c(c1)OCO2	none
O=C(O)c1cccc2c1-c1ccc(Cl)cc1C2=O	none (no result: Wee1 stabilizer)
Fc1ccc(-c2n[nH]c(=S)n2N=Cc2ccc(-c3ccccc3)cc2)cc1	none (no result: DAX1 inh-2, Wee1 stabilizer)
Cc1cccc(C(CC(=O)NCc2ccco2)c2ccccc2)c1O (configuration not stated)	none
O=C(c1cc(-c2cccnc2)nc2ccccc12)N1CCN(S(=O)(=O)c2ccc(Cl)s2)CC1	none (no result: Wee1 stabilizer)
CC1C/C(=C/c2cccs2)C(=O)/C(=C/c2cccs2)C1 (configuration not stated)	none
C[C@H]1CCC/C=C/[C@@H]2C[C@H](O)C[C@H]2[C@H](O)[C@H](S(=O)c2ccc(O)cc2)CC(=O)O1 (some centres not stated)	DAX1 inh-1 6.3 (no result: Wee1 stabilizer)
CC(C)=CC(=O)Nc1c(C)cc(C)cc1Cl	DAX1 inh-2 4.6
CS(=O)(=O)N[C@@H]1C[C@@H]2O[C@H](CO)CC[C@@H]2O[C@@H]1CCc1ccc(-c2ccccc2F)cc1	none (no result: DAX1 inh-2, Wee1 stabilizer)
CC(OC(=O)c1nccnc1N)C(=O)Nc1ccc(S(=O)(=O)N2CCCC2)cc1 (configuration not stated)	DAX1 inh-2 4.6 (no result: Wee1 stabilizer)
O=[N+]([O-])/C(=C\Nc1ccc(F)cc1F)S(=O)(=O)c1ccccc1	none (no result: Wee1 stabilizer)
O=C(Nc1nc(COc2ccccc2)cs1)C1CCC1	Wee1 stabilizer 9.3
COC(=O)[C@H](C(C)C)N1CCc2nnn(Cc3ccccc3)c2-c2cc(F)ccc2S1(=O)=O	none (no result: DAX1 inh-2, Wee1 stabilizer)
CCNC(=O)C1(C)CCN(Cc2ccc(-c3ccccc3)cc2)C1 (configuration not stated)	none (no result: DAX1 inh-2, Wee1 stabilizer)
COc1ccc(C(C)=O)cc1CN1C(=O)NC2(CCCC2)C1=O	none
COc1ccccc1NS(=O)(=O)c1cccc(C(=O)N2CCCC2)c1	none (no result: Wee1 stabilizer)
C[C@@H]1CCN(C2CC2)S(=O)(=O)c2ccc(N3CC[C@@H](N(C)C)C3)cc2O1	none (no result: DAX1 inh-2, Wee1 stabilizer)
Cc1cc(C)cc(-n2c3ccc(NC(=S)NC4CCCCC4)cc3c(=O)n2C)c1	none (no result: DAX1 inh-2, Wee1 stabilizer)
CCS(=O)(=O)Nc1ccc2c(c1)C(=O)N(C)[C@@H]1CC[C@H](CC(=O)OC)O[C@H]1CO2	none (no result: DAX1 inh-2, Wee1 stabilizer)
O=C(c1cc(Cl)cc(Cl)c1)N1CCC(Oc2cccnc2)CC1	none (no result: DAX1 inh-2, Wee1 stabilizer)
CC(=O)c1ccc(-n2ccnc2)cc1	none
Cc1cc(OCCN2CCOCC2)ccc1Cl	hgDAF12 agonist 12 (no result: Wee1 stabilizer)
N#Cc1ccc(NC(=O)CSc2n[nH]c(=O)n2C2CC2)cc1	none (no result: Wee1 stabilizer)
O=C(C[n+]1cccc2ccccc21)c1ccc([N+](=O)[O-])cc1	ssDAF-12 act 1.3
COc1cc(C(=O)NNC(=O)C2CC=CCC2C(=O)O)cc(OC)c1OC (configuration not stated)	ssDAF-12 act 1.9
Cc1ccccc1NC(=O)Nc1nc2ccc(S(C)(=O)=O)cc2s1	DAX1 inh-2 9.0
CC(c1ccccc1)C(NC(=O)OCC1c2ccccc2-c2ccccc21)C(=O)O (configuration not stated)	none (no result: Wee1 stabilizer)
Cc1ccc(OCc2cc(C(=O)N(C)C3CCCc4ccccc43)no2)cc1C (configuration not stated)	hcDAF12 agonist 5.8, hgDAF12 agonist 11 (no result: Wee1 stabilizer)
COc1cccc(-c2csc(NC(C)=O)n2)c1	hgDAF12 agonist 10.6
COc1ccc(C(C#N)=Cc2ccc(OC)c(OC)c2)cc1	none (no result: Wee1 stabilizer)
CCc1ccc2nc3n[nH]c(N)c3cc2c1	hgDAF12 agonist 11
CCOC(=O)[C@]12CCCC=C1N(Cc1ccco1)C(=O)[C@H](CC(=O)NCC13CC4CC(CC(C4)C1)C3)C2	none (no result: DAX1 inh-2, Wee1 stabilizer)
Cc1ccc(NC(=O)C23CCC(C)(C(=O)[C@H]2Br)C3(C)C)cc1 (some centres not stated)	Wee1 stabilizer 10
O=c1oc2cc(Cl)ccc2n1CSc1nc2ccccc2s1	hcDAF12 agonist 6.5, hgDAF12 agonist 11.6
